Assay outcomes: PubChem BioAssay, several laboratories
SKKanGAS inh = S. pyogenes SKKanGAS growth inhibitors in kanamycin, primary screen, streptokinase expression inhibitor project, SKKanGAS strain, BacTiter-Glo luminescence. 6 h. inhibition, % at 7.5 µM. 1.3% of 300,000 active. AID 1662, 2009;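 active means mean replicate score, as percent of positive control median, at least 50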;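 further: strain carries kanamycin resistance gene driven by streptokinase promoter and grows in 40 µg/ml kanamycin; loss of luminescence reflects streptokinase promoter inhibition or plain growth inhibition; 0% = median of DMSO wells and 100% = positive control at its reference dose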
PfHsp90 yeast 2 = growth inhibition of PfHsp90-expressing yeast, primary screen, antimalarial PfHsp90 inhibitor project, S. cerevisiae, BacTiter-Glo luminescence, single point, set 2; BacTiter-Glo ATP, 48 h; yeast lacking PDR1 and PDR3 efflux regulators; inhibition, % at 9.4 µM; 0.32% of 310,000 active;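 active means every replicate shows inhibition above about 80%, whatever the replicate mean, limit read from the data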;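 further: 0% = DMSO neutral controls and 100% = 20 µM radicicol positive controls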
tim10-1 inh = growth inhibitors of tim10-1 mutant yeast, primary screen, luminescence, uHTS | 2.2% of 330,000 active | S. cerevisiae tim10-1 ts strain growth, BacTiter-Glo, 24 h | inhibition, % at 20 µM;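 active means inhibition of at least 40%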;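 further: mutant grown at 25 °C; 0% = DMSO wells with yeast and 100% = wells holding no yeast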
V-ATPase pH = regulators of yeast V-ATPase proton pumping, primary screen, pHLuorin cytosolic pH fluorescence; S. cerevisiae; response, % at 10 µM; 0.37% of 350,000 active; AID 504577, 2011; in the data active means response mostly above about 7.3%, no sharp cut-off; inactive means mostly below about 5.4%; further: actives read high
TIM10 inh = growth inhibitors of isogenic TIM10 control yeast, primary screen, counter-screen for tim10-1 yeast inhibitor project, luminescence, uHTS | inhibition, % at 10 µM | 1.4% of 330,000 active | S. cerevisiae TIM10 strain growth, BacTiter-Glo luminescence, 24 h | AID 463195, 2010;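 active means inhibition of 40% or more at the single tested concentration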;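 further: wild-type TIM10 isogenic control strain grown at permissive 25 °C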
tim23-1 inh = growth inhibitors of tim23-1 mutant yeast, primary screen, luminescence, uHTS. 1.3% of 330,000 active. AID 463212, 2010. inhibition, % at 20 µM. S. cerevisiae tim23-1 growth, BacTiter-Glo luminescence, 24 h;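 active means growth inhibition of the mutant yeast at or above 50%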;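 further: temperature-sensitive mutant grown at 25 °C; plate controls were DMSO-treated mutant yeast for no effect and medium wells lacking yeast for full effect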
tim10-1 confirm = growth inhibitors of tim10-1 mutant yeast, confirmation, single concentration, luminescence, S. cerevisiae | shares compounds with tim10-1 inh | S. cerevisiae tim10-1 ts strain growth, BacTiter-Glo, 24 h | inhibition, % at 20 µM | 56% of 7,400 active | AID 463213, 2010;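 active means inhibition of yeast growth at or above a set limit in either of two repeat tests at 20 µM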;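 further: tim10-1 mutant grown at permissive 25 °C to find synthetic lethal compounds; 0% = DMSO yeast wells and 100% = medium wells without yeast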
The depositor's hits bear a star; ? = inconclusive; / = no result given. A selection: hits, their analogues and other compounds. The true share with any hit is near 4.6%.

SMILES	SKKanGAS inh	PfHsp90 yeast 2	tim10-1 inh	V-ATPase pH	TIM10 inh	tim23-1 inh	tim10-1 confirm
Nc1nc(N)c(C=Nc2ccc(Br)cc2)c(Nc2ccc(Br)cc2)n1	100*	-15	57*	0	35	-2	32*
C/C(=N\Nc1cc(Cl)nc(C)n1)c1ccccc1	-9	/	41*	2	11	16	39*
CCCSc1nc(N)nc2c1ncn2C1OC(CO)C(O)C1O (stereo not drawn)	/	-2	/	6	/	/	/
COC(=O)NCC(C)OC(=O)Nc1cccc(Cl)c1 (stereo not drawn)	-5	7	-7	2	-5	-2	/
CCOC(=O)c1sc(NC(=O)C2CC2)cc1C	1	9	54*	2	37	48	22
CC(C)c1ccc(S(=O)(=O)/N=C2\C=C(NS(=O)(=O)c3ccccc3)C(=O)c3ccccc32)cc1	1	-65	/	0	/	/	/
N#CC1(c2ccccc2)CCCN1C(=O)c1ccccc1Cl (stereo not drawn)	-1	1	25	-1	8	16	/
O=C(NCCC1CCCCN1S(=O)(=O)c1ccc(F)cc1)C(=O)NCc1cccnc1 (stereo not drawn)	-9	-18	-15	-4	-1	-8	/
C/C(=N\N1CCN(C2c3ccccc3-c3ccccc32)CC1)c1ccco1	4	3	41*	-2	2	19	15
CCC1CCCCN1CCCNC(=O)Cn1ncn2nc(-c3ccc(OC)cc3)cc2c1=O (stereo not drawn)	0	28	9	-2	-1	-1	/
CCOc1cc(/C=C2\N=C(C)OC2=O)cc(Cl)c1OCC(=O)OC	-6	-1	17	2	14	16	/
COc1ccc(Br)cc1[C@H]1[C@@H]2C=CCC[C@@]2(C)C(=O)N1Cc1ccccc1	?	-25	44*	-17	7	6	37*
CN1c2ccccc2-c2nc3ccccc3n2C1c1ccncc1 (stereo not drawn)	-1	11	2	-4	19	9	/
COc1ccc(Cl)cc1C(=O)NC(=S)Nc1ccccc1N1CCOCC1	6	-4	15	1	9	24	/
COc1cccc(C(=O)NC2C(=O)N3C(C(=O)O)=C(COC(C)=O)CSC23)c1 (stereo not drawn)	/	15	7	-4	2	2	/
CSc1ccc(/C=C/C(=O)OCC(=O)N2CCN(S(=O)(=O)c3ccc(C)cc3C)CC2)cc1	/	3	14	-3	6	22	/
Cc1ccc(OCC(=O)O/N=C(\N)Cc2ccc([N+](=O)[O-])cc2)cc1C	-8	2	52*	0	16	29	53*
O=C(COc1ccccc1Cl)NC(=S)Nc1ccccc1N1CCCC1	4	9	51*	-1	19	29	20
CCOc1ccc(N(Cc2cc3ccc(C)cc3[nH]c2=O)S(=O)(=O)c2ccccc2)cc1	16	7	42*	0	3	45	15
N/C(=N\OC(=O)c1cccs1)c1cccc([N+](=O)[O-])c1	-9	-4	47*	1	13	12	39*
N#Cc1cc([N+](=O)[O-])ccc1NC(=O)COC(=O)CCC1CCCCC1	-3	/	45*	/	17	33	37*
O=C(CCNc1ccc(Cc2ccncc2)cc1)c1cccc([N+](=O)[O-])c1	3	-1	43*	3	31	23	34*
Cc1csc(NC(=O)c2ccc(C)c(S(=O)(=O)N3CCOCC3)c2)n1	1	/	41*	/	19	12	15
CCOC(=O)CN1N=C(/C=C/c2ccc(C)cc2)CCC1=O	-17	-17	6	-2	2	9	/
Cc1cc(F)ccc1NC(=O)c1ccc(NS(=O)(=O)c2cccs2)cc1	/	/	/	3	/	/	/
SMILES	SKKanGAS inh	PfHsp90 yeast 2	tim10-1 inh	V-ATPase pH	TIM10 inh	tim23-1 inh	tim10-1 confirm
O=C(CCC(=O)c1ccc(Cl)cc1)OCn1nnc2ccccc2c1=O	/	-3	-16	2	-18	21	/
Nc1nonc1-n1nnc(C(=O)c2ccccc2)c1-c1ccccc1	-8	5	41*	-4	3	35	11
CCCCN(Cc1ccco1)C(=O)C1CCCN(c2ncnc3c2nc2n3CCCCC2)C1 (stereo not drawn)	-9	-11	41*	0	15	34	-2
Cc1cc(C)cc(N2C(=O)CC(Sc3nnnn3-c3ccccc3)C2=O)c1 (stereo not drawn)	1	-8	51*	4	35	49	51*
Cc1ccccc1CN(c1ccc(C(=O)N/N=C/c2ccc(OCC(N)=O)cc2)cc1)S(C)(=O)=O	1	-11	12	-1	2	7	/
CCN1CCN(C(=S)c2ccc(OC)cc2)CC1	0	/	12	-1	-18	5	/
CN(c1ccccc1)S(=O)(=O)c1cccc(NC(=O)c2ccc(Cl)c([N+](=O)[O-])c2)c1	/	5	-7	0	-23	5	/
C/C(=N\Nc1cccc(C(F)(F)F)c1)c1ccc(O)cc1	2	9	45*	-1	9	16	-10
CCOc1ccc(Oc2ccc(NS(=O)(=O)c3cc(C(=O)O)ccc3Cl)cc2)cc1	/	-3	8	-3	8	7	/
CC(C)n1c(O)c(N=NC(=O)C2COc3ccccc3O2)c2ccccc21 (stereo not drawn)	-13	-16	48*	3	29	40	28
O=C(O)CN1C(=O)/C(=C\c2ccccc2OCc2ccccc2)SC1=S	/	/	/	-1	/	/	/
N#CC1=C(SCC(N)=O)NC2=C(C(=O)c3ccccc32)C1c1ccc(Cl)cc1 (stereo not drawn)	6	-29	44*	0	29	27	27
CC1CCCN(S(=O)(=O)c2ccc(C(=O)NC(C)c3ccccc3)cc2)C1 (stereo not drawn)	/	-2	14	6	23	30	/
COc1cccc(N=Nc2ccc3ccccc3c2O)c1	19	0	46*	1	13	32	31*
CC(=O)c1ccc(S(=O)(=O)Nc2ccc(-c3cn4c(n3)SCC4)cc2)cc1	3	-13	18	-3	-4	8	/
